# Laboratory results from PubChem BioAssay.
# Results with a measured potency or affinity are listed apart. Records with an inconclusive call do not appear. The source made the active and inactive calls.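 How the source made its calls, unless noted: active means signal drop whose fitted half-maximal concentration is at most twice the top valid dose, in every test run; inconclusive means mixed calls across runs, poor fit, or flat 30 to 70% inhibition; inactive means wrong direction, flat within 30%, or potency beyond limit.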
# Experiment: RMG-1 ovarian cancer cell viability loss – cherry-pick, dose response (AID 687029);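 further: cells exposed to compound for 96 hours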
# Details: RMG-1 viability, CellTiterGlo ATP luminescence, 96 h; series mostly up to 35 µM; activity change, negative = inhibition: at the top concentration
row,SMILES,"activity change, negative = inhibition"
1,O=C1C=CC(=O)c2c(O)c(N3CCN(CCOCCO)CC3)c(Br)c(O)c21,16% (inactive)
2,O=C(C[C@@H]1C/C=C/CC[C@H](Cc2ccc(F)cc2)C(=O)OC[C@@H](Cc2ccccc2)NC1=O)N[C@H](CO)Cc1ccccc1,22.2% (inactive)
3,Cc1ccc2c(CC(=O)OCC(=O)Nc3ccc(Cl)cn3)coc2c1,24.5% (inactive)
4,CCSc1ccc(-c2cc(NC=O)c3ncc(-c4cccc(C(=O)NCCN(C)C)c4)n3c2)cc1,28.9% (inactive)
5,COc1ccc(C(=O)NNC(=O)c2ccccn2)cc1,3.67% (inactive)
6,COc1cccc(/C=N/Nc2cc(C)nc(-c3ccccc3O)n2)c1O,20% (inactive)
7,C#CCN(C[C@@H]1[C@@H](OC(=O)NCCCCCC)[C@@H](OC(=O)NCCCCCC)Cn2c(=O)ccc(=O)n21)S(=O)(=O)c1ccc(C)cc1,41.8% (inactive)
8,COC(=O)C1=C(SC)N(c2ccccc2)C(c2ccccc2)CC1=O (stereo not given),33.7% (inactive)
9,C=C1CCc2c([nH]c3ccc(OCC(C)C)cc23)C1=O,33.3% (inactive)
10,COc1ccccc1-c1ccc(OCCCN2CCC(C(O)(c3ccccc3)c3ccccc3)CC2)cc1,34.2% (inactive)
11,COc1cccc(/C=N/Nc2ccc(C(=O)O)cc2)c1O,-5.72% (inactive)
12,C[C@H](CO)N1C[C@H](C)[C@@H](CN(C)C(=O)Nc2ccc3c(c2)OCO3)Oc2cc(C#Cc3ccncc3)ccc2S1(=O)=O,17.6% (inactive)
13,CN(C[C@H]1N[C@@H](CO)[C@@H]1c1ccc(C2=CCCC2)cc1)C(=O)c1ccc(F)cc1,8.65% (inactive)
14,COc1ccc(C(C(=O)NC2CCCCC2)N(C(=O)CCl)c2cccc(Cl)c2)cc1 (stereo not given),26% (inactive)
15,O=C(NC1=CC(=O)c2ccccc2C1=O)c1ccccc1,55.9% (inactive)
16,COc1ccccc1C#Cc1ccc([C@H]2[C@@H](CO)N(C(=O)C3CCCCC3)[C@H]2C#N)cc1,13.3% (inactive)
17,O=C(OCc1ccccc1)N(CCCCN(CCCNCc1ccccc1)C(=O)OCc1ccccc1)CCCNCc1ccccc1,24.4% (inactive)
18,CC(C)CN1CCN(C(=O)COC(=O)c2ccc(S(C)(=O)=O)c([N+](=O)[O-])c2)CC1,2.85% (inactive)
19,CC1(C)CC(=O)C=C(C#CC2(O)CCCCC2)C1,18.6% (inactive)
20,Cc1cc(N/N=C/c2ccc(O)c(C)c2O)nc(-c2ccccc2O)n1,36.8% (inactive)

row,SMILES,"activity change, negative = inhibition"
1,COc1ccccc1C(=O)Nc1nc2ccccc2s1,30.3% (inactive)
2,COC(=O)C1=C(C)N(Cc2cccc(C(F)(F)F)c2)C(=NCC2CC2)NC1c1cccc(C(F)(F)F)c1 (stereo not given),21.9% (inactive)
3,CCC(OC(=O)c1ccc(S(C)(=O)=O)c([N+](=O)[O-])c1)C(=O)NC1C2CC3CC(C2)CC1C3 (stereo not given),33.1% (inactive)
4,CC(C)N(CC(=O)Nc1ccc(Cl)cc1C(F)(F)F)C(=O)CCl,-11.9% (inactive)
5,COc1cc(OC)nc(-n2ncc(Br)c(Br)c2=O)n1,6.64% (inactive)
6,O=C(Nc1cccc(NC(=O)c2ccc([N+](=O)[O-])o2)c1)c1ccco1,10.4% (inactive)
7,C=C1CC(Cn2cc(Br)c(=O)[nH]c2=O)(c2ccc(-c3ccccc3)cc2)OC1=O (stereo not given),12.3% (inactive)
8,CCN1CCN(Cc2ccc(NC(=O)c3cc(NC(=O)c4cncc(-c5ccc(C#N)cc5)c4)cc(OC)c3)cc2C(F)(F)F)CC1,-6.47% (inactive)
9,COc1cccc(/C=C2/Sc3ccc(C(=O)NCCN4CCCCCC4)cc3NC2=O)c1,39.6% (inactive)
10,COc1ccc(/C=C/c2nc3ccccc3n2C)cc1,20.5% (inactive)
11,CS(=O)(=O)c1ccc(C(=O)OCC(=O)N2CCN(CCC3CCCCC3)CC2)cc1[N+](=O)[O-],7.7% (inactive)
12,Cc1nn(-c2nc3ccccc3[nH]2)c(=O)c2ccccc12,36.7% (inactive)
13,O=C(O)c1ccc(N/N=C/c2ccc3nccnc3c2)cc1,19.1% (inactive)
14,O=S(=O)(c1ccc2c(c1)C(=NO)c1cc(S(=O)(=O)N3CCCCC3)ccc1-2)N1CCCCC1,9.74% (inactive)
15,Cc1cccc(N(Cc2ccccc2)C(=O)CCl)c1,-12.3% (inactive)
16,CC[C@@H](C(=O)[C@@H](C)[C@@H](O)[C@H](C)CCc1ccc(C)c(O)c1C(=O)O)[C@H]1O[C@](CC)([C@H]2CC[C@](O)(CC)[C@H](C)O2)C[C@@H]1C,31.6% (inactive)
17,COc1ccc(C(C(=O)NC2CCCCC2)N(C(=O)CCl)c2ccc(C)cc2)cc1 (stereo not given),28.4% (inactive)
18,O=C(NC1CCCCC1)C(c1cccnc1)N(C(=O)CCl)c1ccccc1Cl (stereo not given),29.7% (inactive)
19,CN(C[C@H]1N[C@@H](CO)[C@@H]1c1ccc(C2=CCCC2)cc1)C(=O)c1ccncc1,14.1% (inactive)
20,CCOc1ccccc1NC(=O)c1nc(S(=O)(=O)Cc2ccccc2)ncc1Cl,11.3% (inactive)

# Experiment: IOSE-T80 viability loss, PAX8-independent line – cell-based, cherry-pick, selectivity assay for PAX8 inhibitor project, dose response (AID 687032;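 active means fitted half-maximal concentration for viability loss no higher than twice the top valid dose, in every repeat run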;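 further: cells exposed to compound for 96 h before reading; 0% = neutral control wells and -100% = 2 µM mitoxantrone kill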)
# Details: CellTiterGlo ATP luminescence, 96 h; series mostly up to 35 µM; activity change, negative = viability loss: at the top concentration
row,SMILES,"activity change, negative = viability loss"
1,O=C1C=CC(=O)c2c(O)c(N3CCN(CCOCCO)CC3)c(Br)c(O)c21,9.17% (inactive)
2,O=C(C[C@@H]1C/C=C/CC[C@H](Cc2ccc(F)cc2)C(=O)OC[C@@H](Cc2ccccc2)NC1=O)N[C@H](CO)Cc1ccccc1,-1.3% (inactive)
3,Cc1ccc2c(CC(=O)OCC(=O)Nc3ccc(Cl)cn3)coc2c1,0.123% (inactive)
4,CCSc1ccc(-c2cc(NC=O)c3ncc(-c4cccc(C(=O)NCCN(C)C)c4)n3c2)cc1,18.8% (inactive)
5,COc1ccc(C(=O)NNC(=O)c2ccccn2)cc1,6.79% (inactive)
6,COc1cccc(/C=N/Nc2cc(C)nc(-c3ccccc3O)n2)c1O,9.81% (inactive)
7,C#CCN(C[C@@H]1[C@@H](OC(=O)NCCCCCC)[C@@H](OC(=O)NCCCCCC)Cn2c(=O)ccc(=O)n21)S(=O)(=O)c1ccc(C)cc1,18.9% (inactive)
8,COC(=O)C1=C(SC)N(c2ccccc2)C(c2ccccc2)CC1=O (stereo not given),13.1% (inactive)
9,C=C1CCc2c([nH]c3ccc(OCC(C)C)cc23)C1=O,9.75% (inactive)
10,COc1ccccc1-c1ccc(OCCCN2CCC(C(O)(c3ccccc3)c3ccccc3)CC2)cc1,6.83% (inactive)
11,COc1cccc(/C=N/Nc2ccc(C(=O)O)cc2)c1O,-5.08% (inactive)
12,C[C@H](CO)N1C[C@H](C)[C@@H](CN(C)C(=O)Nc2ccc3c(c2)OCO3)Oc2cc(C#Cc3ccncc3)ccc2S1(=O)=O,2.35% (inactive)
13,CN(C[C@H]1N[C@@H](CO)[C@@H]1c1ccc(C2=CCCC2)cc1)C(=O)c1ccc(F)cc1,16.6% (inactive)
14,COc1ccc(C(C(=O)NC2CCCCC2)N(C(=O)CCl)c2cccc(Cl)c2)cc1 (stereo not given),12.1% (inactive)
15,O=C(NC1=CC(=O)c2ccccc2C1=O)c1ccccc1,9.52% (inactive)
16,COc1ccccc1C#Cc1ccc([C@H]2[C@@H](CO)N(C(=O)C3CCCCC3)[C@H]2C#N)cc1,13.3% (inactive)
17,O=C(OCc1ccccc1)N(CCCCN(CCCNCc1ccccc1)C(=O)OCc1ccccc1)CCCNCc1ccccc1,12.7% (inactive)
18,CC(C)CN1CCN(C(=O)COC(=O)c2ccc(S(C)(=O)=O)c([N+](=O)[O-])c2)CC1,4.39% (inactive)
19,CC1(C)CC(=O)C=C(C#CC2(O)CCCCC2)C1,5.96% (inactive)
20,Cc1cc(N/N=C/c2ccc(O)c(C)c2O)nc(-c2ccccc2O)n1,8.05% (inactive)

row,SMILES,"activity change, negative = viability loss"
1,COc1ccccc1C(=O)Nc1nc2ccccc2s1,15.1% (inactive)
2,COC(=O)C1=C(C)N(Cc2cccc(C(F)(F)F)c2)C(=NCC2CC2)NC1c1cccc(C(F)(F)F)c1 (stereo not given),11.4% (inactive)
3,CCC(OC(=O)c1ccc(S(C)(=O)=O)c([N+](=O)[O-])c1)C(=O)NC1C2CC3CC(C2)CC1C3 (stereo not given),12.3% (inactive)
4,CC(C)N(CC(=O)Nc1ccc(Cl)cc1C(F)(F)F)C(=O)CCl,-2.32% (inactive)
5,COc1cc(OC)nc(-n2ncc(Br)c(Br)c2=O)n1,6.44% (inactive)
6,O=C(Nc1cccc(NC(=O)c2ccc([N+](=O)[O-])o2)c1)c1ccco1,2.95% (inactive)
7,C=C1CC(Cn2cc(Br)c(=O)[nH]c2=O)(c2ccc(-c3ccccc3)cc2)OC1=O (stereo not given),5.09% (inactive)
8,CCN1CCN(Cc2ccc(NC(=O)c3cc(NC(=O)c4cncc(-c5ccc(C#N)cc5)c4)cc(OC)c3)cc2C(F)(F)F)CC1,-6.16% (inactive)
9,COc1cccc(/C=C2/Sc3ccc(C(=O)NCCN4CCCCCC4)cc3NC2=O)c1,8.06% (inactive)
10,COc1ccc(/C=C/c2nc3ccccc3n2C)cc1,3.19% (inactive)
11,CS(=O)(=O)c1ccc(C(=O)OCC(=O)N2CCN(CCC3CCCCC3)CC2)cc1[N+](=O)[O-],5.96% (inactive)
12,Cc1nn(-c2nc3ccccc3[nH]2)c(=O)c2ccccc12,18.2% (inactive)
13,O=C(O)c1ccc(N/N=C/c2ccc3nccnc3c2)cc1,20.2% (inactive)
14,O=S(=O)(c1ccc2c(c1)C(=NO)c1cc(S(=O)(=O)N3CCCCC3)ccc1-2)N1CCCCC1,1.8% (inactive)
15,Cc1cccc(N(Cc2ccccc2)C(=O)CCl)c1,-6.91% (inactive)
16,CC[C@@H](C(=O)[C@@H](C)[C@@H](O)[C@H](C)CCc1ccc(C)c(O)c1C(=O)O)[C@H]1O[C@](CC)([C@H]2CC[C@](O)(CC)[C@H](C)O2)C[C@@H]1C,8.86% (inactive)
17,COc1ccc(C(C(=O)NC2CCCCC2)N(C(=O)CCl)c2ccc(C)cc2)cc1 (stereo not given),-0.163% (inactive)
18,O=C(NC1CCCCC1)C(c1cccnc1)N(C(=O)CCl)c1ccccc1Cl (stereo not given),11.1% (inactive)
19,CN(C[C@H]1N[C@@H](CO)[C@@H]1c1ccc(C2=CCCC2)cc1)C(=O)c1ccncc1,5.44% (inactive)
20,CCOc1ccccc1NC(=O)c1nc(S(=O)(=O)Cc2ccccc2)ncc1Cl,7.29% (inactive)
